# PubChem BioAssay (NCI)
# The panel holds about 83,000 compounds, 20% with a hit somewhere; the sample as a whole holds those more often.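 The endpoint reported here, percent growth, reads 100 for growth as untreated, 0 for no net growth and -100 for all cells dead.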 Values without a mark were called inactive. Active and inactive are the calls of the source. How the source made its calls: active means growth percent below 10; inactive means the rest.
# What was measured:
# Assay in all cases: NCI-60 one-dose screen, 48 h (100 = growth as untreated, 0 = no growth, -100 = all killed)
# Conditions in all cases: 10 µM
# SR leukemia = tested on: SR leukemia
# RPMI-8226 leukemia = tested on: RPMI-8226 leukemia
# OVCAR-8 ovarian = tested on: OVCAR-8 ovarian
# OVCAR-5 ovarian = tested on: OVCAR-5 ovarian
# OVCAR-4 ovarian = tested on: OVCAR-4 ovarian
# SK-OV-3 ovarian = tested on: SK-OV-3 ovarian
# OVCAR-3 ovarian = tested on: OVCAR-3 ovarian
# NCI/ADR-RES ovarian = tested on: NCI/ADR-RES ovarian
# T-47D breast = tested on: T-47D breast
# BT-549 breast = tested on: BT-549 breast
# MDA-MB-435 melanoma = tested on: MDA-MB-435 melanoma
# MCF7 breast = tested on: MCF7 breast
# HCT-116 colon = tested on: HCT-116 colon
# HCC-2998 colon = tested on: HCC-2998 colon
# KM12 colon = tested on: KM12 colon
# IGROV1 ovarian = tested on: IGROV1 ovarian
# HS 578T breast = tested on: HS 578T breast
# SW-620 colon = tested on: SW-620 colon
Structure (SMILES),growth (SR leukemia),growth (RPMI-8226 leukemia),growth (OVCAR-8 ovarian),growth (OVCAR-5 ovarian),growth (OVCAR-4 ovarian),growth (SK-OV-3 ovarian),growth (OVCAR-3 ovarian),growth (NCI/ADR-RES ovarian),growth (T-47D breast),growth (BT-549 breast),growth (MDA-MB-435 melanoma),growth (MCF7 breast),growth (HCT-116 colon),growth (HCC-2998 colon),growth (KM12 colon),growth (IGROV1 ovarian),growth (HS 578T breast),growth (SW-620 colon)
NC(N)=N/N=C(\c1ccccc1)C(O)c1ccccc1 (configuration not stated),95.9%,94.5%,105%,112%,105%,94.2%,111%,111%,89.9%,103%,107%,94.9%,100%,100%,105%,,,
COc1cc2cc(Oc3ccc(NC(=O)Nc4cccc(C(F)(F)F)c4)cc3)c(C)nc2cc1OC,-6.62% (active),-5.94% (active),8.32% (active),27.8%,31.7%,,-0.54% (active),6.98% (active),27.8%,-8.13% (active),7.23% (active),6.81% (active),6.71% (active),25.4%,-10.2% (active),8.77% (active),22.5%,17.5%
CCC1NC(=O)c2cc(S(N)(=O)=O)c(Cl)cc2N1 (configuration not stated),103%,109%,100%,105%,130%,,126%,108%,104%,114%,101%,106%,115%,105%,113%,120%,112%,108%
CCC(C)[C@H](NC(C)=O)C(=O)N[C@@H](CCCNC(=N)N)C(=O)N[C@@H](CCCCN)C(=O)N[C@@H](CC1CCC(O)CC1)C(=O)NC(C(=O)N[C@@H](CCSC)C(=O)N[C@@H](CCCNC(=N)N)C(=O)N[C@@]1(C)CCC/C=C\CCC[C@@](C)(C(=O)NC(C(=O)N[C@@H](CCC(=O)O)C(=O)N[C@@H](CC(C)C)C(=O)N[C@H](C(=O)N[C@@H](CCC(=O)O)C(N)=O)C(C)C)[C@@H](C)O)NC(=O)[C@H](CCC(N)=O)NC(=O)[C@H](CC(C)C)NC(=O)[C@H](CC(C)C)NC1=O)[C@@H](C)O (some centres not stated),98.5%,95%,98.4%,115%,100%,,104%,108%,78.9%,117%,105%,102%,89.1%,103%,96.9%,100%,-7.65% (active),90.4%
C=C(NC(=O)C(=C)NC(=O)c1csc(C2=NC3c4csc(n4)C4NC(=O)c5csc(n5)C(C(C)(O)C(C)O)NC(=O)C5CSC(=N5)C(=CC)NC(=O)C(C(C)O)NC(=O)c5csc(n5)C3(CC2)NC(=O)C(C)NC(=O)C(=C)NC(=O)C(C)NC(=O)C(C(C)CC)NC2C=Cc3c(C(C)O)cc(nc3C2O)C(=O)OC4C)n1)C(N)=O (configuration not stated),-7.28% (active),10.1%,20.4%,34%,33.1%,,34%,86.3%,40.4%,0.0683% (active),4.84% (active),16.7%,-70.9% (active),79.3%,28.3%,64.6%,42.5%,1.83% (active)
c1ccc(CCCCc2ccc3ccccc3n2)cc1,99.7%,103%,101%,97.9%,111%,,,102%,,102%,108%,108%,96%,92.9%,106%,100%,98.7%,102%
CC(=O)C1N=NCC1c1ccccc1 (configuration not stated),111%,110%,111%,98.9%,106%,103%,110%,,104%,105%,108%,95.7%,100%,102%,102%,,90%,101%
O=C1c2ccccc2C(=O)c2c1ccc(C(Br)Br)c2Cl,-51.2% (active),-15.5% (active),17.1%,104%,35.5%,,-13.8% (active),64.6%,22.7%,,60%,2.06% (active),-62.7% (active),87.4%,47.5%,-43.2% (active),85.6%,-23.4% (active)
O=C(Nc1ccc(NS(=O)(=O)c2ccc(F)cc2)cc1)C12CC3CC(CC(C3)C1)C2,75.5%,89.3%,94.7%,97.1%,99%,,98.6%,85.5%,76.2%,93.8%,95.9%,78%,97.8%,96.4%,99.4%,102%,94.4%,99.4%
